± gives the standard deviation of the averaged measurements.
What was measured:
Experiment in all cases: cell viability (% of vehicle); higher = less cytotoxic
HCI01 [1] = cells of a triple-negative basal-like breast cancer xenograft; conditions: 1 µM; 72 h
UCD52 [2] = cells of a triple-negative basal-like breast cancer xenograft; conditions: 1 µM; 72 h
WHIM2 [3] = cells of a triple-negative basal-like breast cancer xenograft; conditions: 1 µM; 72 h
WHIM30 [4] = cells of a triple-negative basal-like breast cancer xenograft; conditions: 1 µM; 72 h
HCI01 [5] = conditions: 10 µM; 72 h
HCI03 = cells of an ER-positive luminal breast cancer xenograft; conditions: 10 µM; 72 h
HCI09 = cells of a triple-negative luminal androgen receptor type breast cancer xenograft; conditions: 10 µM; 72 h
HCI11 = cells of an ER-positive luminal breast cancer xenograft; conditions: 10 µM; 72 h
HCI13 = cells of an ER-positive luminal breast cancer xenograft; conditions: 10 µM; 72 h
HCI16 = cells of a triple-negative basal-like breast cancer xenograft; conditions: 10 µM; 72 h
UCD52 [6] = conditions: 10 µM; 72 h
WHIM2 [7] = conditions: 10 µM; 72 h
WHIM30 [8] = conditions: 10 µM; 72 h

Row | Compound | cell viability (HCI01 [1]) | cell viability (UCD52 [2]) | cell viability (WHIM2 [3]) | cell viability (WHIM30 [4]) | cell viability (HCI01 [5]) | cell viability (HCI03) | cell viability (HCI09) | cell viability (HCI11) | cell viability (HCI13) | cell viability (HCI16) | cell viability (UCD52 [6]) | cell viability (WHIM2 [7]) | cell viability (WHIM30 [8])
1 | CN(C)c1ccc(C(=C2C=CC(=[N+](C)C)C=C2)c2ccc(N(C)C)cc2)cc1.[Cl-] [Crystal Violet] | 74.7 | 61.1 | 51.2 | 40.8 | 28.8 ± 4.1 | 48.9 | 26.9 ± 4.8 | 28.1 | 24.73 ± 0.16 | 56.7 | 29.6 ± 3.3 | 46.7 ± 15 | 36.8 ± 2.2
2 | CC(C)CC(NC(=O)CNC(=O)c1cc(Cl)ccc1Cl)B(O)O (configuration not stated) | 51.7 | 24.9 | 130 | 23.1 | 53.4 ± 8.3 | 116 | 14.9 ± 0.73 | 174 | 33.1 ± 5.4 | 84.6 | 58.8 ± 3.8 | 34.22 ± 0.066 | 80.3 ± 24
3 | Cc1nc(NC(=O)N2CCCC2C(N)=O)sc1-c1ccnc(C(C)(C)C(F)(F)F)c1 (configuration not stated) | 74 | 64.7 | 54.9 | 83.3 | 85.7 ± 9.2 | 45.8 | 28.8 ± 5.1 | 75.9 | 44.2 ± 6.9 | 93.6 | 38.5 ± 2.5 | 65.6 ± 19 | 65.9 ± 2
4 | Cc1c(C(=O)NN2CCCCC2)nn(-c2ccc(Cl)cc2Cl)c1-c1ccc(Cl)cc1 [Rimonabant] | 87.4 | 91.1 | 100 | 82.6 | 72.2 ± 38 | 114 | 22.2 ± 6.1 | 87.3 | 74.2 ± 19 | 96.7 | 62.3 ± 10 | 35.9 ± 10 | 68.4 ± 15
5 | CN(C)CC=CC(=O)Nc1cc2c(Nc3ccc(F)c(Cl)c3)ncnc2cc1OC1CCOC1 (configuration not stated) [Afatinib (BIBW2992)] | 71.3 | 27.2 | 50.9 | 49.6 | 25.61 ± 0.24 | 47.7 | 15.1 ± 1.8 | 73.5 | 43.4 ± 1.5 | 55.4 | 18.7 ± 0.37 | 34.6 ± 2.6 | 44.3 ± 6.3
6 | CC(C)c1nc(CN(C)C(=O)NC(C(=O)NC(Cc2ccccc2)CC(O)C(Cc2ccccc2)NC(=O)OCc2cncs2)C(C)C)cs1 (configuration not stated) [Ritonavir] | 88.2 | 82.1 | 88.4 | 91.1 | 72 ± 3.7 | 98 | 48.2 ± 0.57 | 83.6 | 57.8 ± 3.3 | 96.1 | 41.5 ± 0.54 | 62.6 ± 2.7 | 82 ± 16
7 | CCOc1cc2ncc(C#N)c(Nc3ccc(F)c(Cl)c3)c2cc1NC(=O)C=CCN(C)C [Pelitinib (EKB-569)] | 98.5 | 27 | 31.4 | 46.1 | 30.5 ± 8.4 | 60.7 | 21.7 ± 4.1 | 37.7 | 34.2 ± 0.47 | 37.9 | 32.5 ± 1.5 | 31.1 ± 17 | 57.6 ± 12
8 | CC1CC(=O)NN=C1c1ccc(NN=C(C#N)C#N)cc1 (configuration not stated) [Levosimendan] | 89.2 | 95.2 | 114 | 96.7 | 50.6 ± 31 | 183 | 51.9 ± 30 | 139 | 145 ± 28 | 82.2 | 51.1 ± 2.5 | 47.8 ± 9.7 | 86.7 ± 2.7
9 | CC(C)Nc1cc(-c2c[nH]c(C(=O)NC(CO)c3cccc(Cl)c3)c2)c(Cl)cn1 (configuration not stated) | 84.8 | 59.1 | 72.7 | 78.4 | 39 ± 8.9 | 135 | 36.8 ± 21 | 81.7 | 43.5 ± 2.5 | 106 | 56.5 ± 4 | 45.3 ± 6.3 | 104 ± 10
10 | CC(C)C(=O)OCC(=O)[C@@]12O[C@H](C3CCCCC3)O[C@@H]1C[C@H]1[C@@H]3CCC4=CC(=O)C=C[C@]4(C)[C@H]3[C@@H](O)C[C@@]12C [Ciclesonide] | 115 | 127 | 81.6 | 145 | 67.6 ± 23 | 76.3 | 50.6 ± 24 | 90.1 | 48.9 ± 2.2 | 122 | 46.7 ± 24 | 36 ± 1.9 | 100 ± 16
11 | CNC(=O)c1cc(Oc2ccc(NC(=O)Nc3ccc(Cl)c(C(F)(F)F)c3)c(F)c2)ccn1 [Regorafenib] | 103 | 80.7 | 99.6 | 89.9 | 22.5 ± 4.2 | 48 | 13.2 ± 3.8 | 43.5 | 83.1 ± 5.7 | 39.7 | 117 ± 4.5 | 30.6 ± 7.5 | 44.9 ± 1.4
12 | CC[C@H](C)[C@H]1O[C@]2(CC[C@@H]1C)C[C@@H]1C[C@@H](C/C=C(\C)[C@@H](O[C@H]3C[C@H](OC)[C@@H](O[C@H]4C[C@H](OC)[C@@H](O)[C@H](C)O4)[C@H](C)O3)[C@@H](C)/C=C/C=C3\CO[C@@H]4[C@H](O)C(C)=C[C@@H](C(=O)O1)[C@]34O)O2 [Ivermectin] | 90.6 | 57.6 | 86.6 | 73.3 | 38.3 ± 8 | 81.2 | 20 ± 3.4 | 81 | 37.6 ± 8.1 | 82.9 | 76.3 ± 3 | 40.5 ± 7.1 | 36.2 ± 3
13 | CCOc1cc2ncc(C#N)c(Nc3ccc(OCc4ccccn4)c(Cl)c3)c2cc1NC(=O)C=CCN(C)C [Neratinib (HKI-272)] | 78.4 | 43.9 | 36.4 | 68.9 | 30.1 ± 7.1 | 38.1 | 27.8 ± 11 | 21.3 | 37.6 ± 1.3 | 38.7 | 23.2 ± 2.3 | 49.8 ± 12 | 96.1 ± 1.7
14 | CC(C)(C)c1ccc(C(O)CCCN2CCC(C(O)(c3ccccc3)c3ccccc3)CC2)cc1 (configuration not stated) [Terfenadine] | 89 | 79.9 | 81.1 | 73.1 | 34.4 ± 5.2 | 38.1 | 30.4 ± 2.9 | 55.3 | 48.3 ± 4.8 | 45.8 | 35.1 ± 4 | 42 ± 2.8 | 29.6 ± 3.5
15 | C=C1C(=CC=C2CCCC3(C)C2CCC3C(C)C=CC(C)C(C)C)CC(O)CC1O (configuration not stated) [Doxercalciferol] | 75.3 | 63.6 | 61.8 | 93.1 | 39.4 ± 14 | 137 | 26.4 ± 8.6 | 75.3 | 52.8 ± 3 | 106 | 54.8 ± 6.5 | 50.8 ± 12 | 180 ± 17
16 | COc1ccc2c(O[C@H]3CC4C(=O)N(C)CCCC/C=C\[C@H]5C[C@@]5(C(=O)NS(=O)(=O)C5CC5)NC(=O)[C@@H]4C3)cc(-c3nc(C(C)C)cs3)nc2c1C (some centres not stated) [Simeprevir] | 104 | 90.4 | 106 | 86.7 | 29.8 ± 3.8 | 39.5 | 20.8 ± 2.6 | 72.7 | 38.5 ± 3.4 | 28.7 | 32.64 ± 0.11 | 39 ± 3.6 | 28.5 ± 2.1
17 | Cl.Cl.Fc1ccc(C(c2ccc(F)cc2)N2CCN(CC=Cc3ccccc3)CC2)cc1 [Flunarizine 2HCl] | 106 | 94.1 | 101 | 88.9 | 106 ± 20 | 82.4 | 82.2 ± 42 | 96.5 | 75.4 ± 9.1 | 106 | 46.7 ± 2.5 | 38.9 ± 12 | 87.3 ± 8.5
18 | Cl.OC(c1cc(C(F)(F)F)nc2c(C(F)(F)F)cccc12)C1CCCCN1 (configuration not stated) [Mefloquine hydrochloride] | 97.5 | 66 | 103 | 74 | 31.9 ± 1.3 | 40.5 | 23.9 ± 5.5 | 51.4 | 44.6 ± 6.4 | 30 | 30.3 ± 5.2 | 37.7 ± 2 | 49 ± 2.9
19 | CC(C)(C)c1ccc(C(=O)CCCN2CCC(OC(c3ccccc3)c3ccccc3)CC2)cc1 [Ebastine] | 94.4 | 87.5 | 107 | 83.4 | 83.8 ± 57 | 70.2 | 53.2 ± 39 | 81.2 | 31.9 ± 3.6 | 77.5 | 52.1 ± 4.6 | 52.3 ± 7.3 | 78.2 ± 9.7
20 | Cl.Clc1ccccc1CN1CCc2sccc2C1 [Ticlopidine HCl] | 99.4 | 97.4 | 99.6 | 91.9 | 56.5 ± 32 | 108 | 82 ± 2.9 | 91.6 | 108 ± 34 | 97.2 | 62.5 ± 2.4 | 82.5 ± 24 | 89.7 ± 5.6
21 | CC(NCCCc1cccc(C(F)(F)F)c1)c1cccc2ccccc12.Cl (configuration not stated) [Cinacalcet HCl] | 94.5 | 85.7 | 76.7 | 81.6 | 38.8 ± 2.6 | 46.8 | 21.6 ± 4.7 | 64.8 | 43.3 ± 2.8 | 43.6 | 29.6 ± 2.4 | 43.2 ± 5.7 | 27.6 ± 1.3
22 | CN(C(=O)CN(CCO)CC(=O)N(C)C(C)(C)Cc1ccccc1)C(C)(C)Cc1ccccc1 [Oxethazaine] | 87.3 | 93.6 | 88.5 | 88.4 | 96.6 ± 4.3 | 55.9 | 69.4 ± 40 | 87.9 | 45.7 ± 12 | 83.1 | 39.3 ± 4.8 | 43.2 ± 9.4 | 96.4 ± 9.4
23 | COc1cc(C(=O)NS(=O)(=O)c2ccccc2C)ccc1Cc1cn(C)c2ccc(NC(=O)OC3CCCC3)cc12 [Zafirlukast] | 93.6 | 95.3 | 111 | 97.2 | 24.1 ± 0.82 | 87.8 | 22.3 ± 1.4 | 86.4 | 111 ± 2.8 | 106 | 78.7 ± 6.7 | 42.6 ± 1.2 | 116 ± 8.7
24 | C=CC(=O)N1CCC(Oc2cc3c(Nc4ccc(Cl)c(Cl)c4F)ncnc3cc2OC)CC1 [Poziotinib] | 62.3 | 36.5 | 32.9 | 50.7 | 39.4 ± 14 | 48.7 | 47.1 ± 2.5 | 48 | 34.2 ± 4.1 | 66.1 | 44.2 ± 4.5 | 50.5 ± 5.6 | 35.8 ± 10
25 | O=C(O)CO.[NH2-].[NH2-].[Pt+2] [Nedaplatin] | 85.1 | 103 | 105 | 79.4 | 52.5 ± 16 | 89 | 87.8 ± 5.8 | 96.8 | 97 ± 12 | 51.1 | 33.06 ± 0.081 | 56.2 ± 5.7 | 66 ± 3.2
26 | CCCCCCCCCCCCCCCCOP(=O)([O-])OCC[N+](C)(C)C [Miltefosine] | 89.6 | 101 | 85.8 | 92.6 | 98.9 ± 9.1 | 108 | 87.7 ± 30 | 107 | 33.2 ± 0.37 | 82.1 | 77.6 ± 9.7 | 38.2 ± 14 | 58.56 ± 0.43
27 | CO[C@H]1C[C@@H]2CC[C@@H](C)[C@@](O)(O2)C(=O)C(=O)N2CCCC[C@H]2C(=O)O[C@H]([C@H](C)C[C@@H]2CC[C@@H](OC(=O)C(C)(CO)CO)[C@H](OC)C2)CC(=O)[C@H](C)/C=C(\C)[C@@H](O)[C@@H](OC)C(=O)[C@H](C)C[C@H](C)/C=C/C=C/C=C/1C [Temsirolimus] | 76.2 | 55.1 | 80 | 74.2 | 31.8 ± 1.4 | 57.5 | 26.7 ± 8.6 | 54.3 | 24.6 ± 11 | 45.2 | 23.1 ± 2.3 | 42.4 ± 15 | 30.5 ± 1.6
28 | CCCCc1oc2ccc(NS(C)(=O)=O)cc2c1C(=O)c1ccc(OCCCN(CCCC)CCCC)cc1.Cl [Dronedarone HCl] | 110 | 86.5 | 106 | 76.2 | 29.3 ± 12 | 48 | 24.4 ± 12 | 66.1 | 34.9 ± 1.1 | 46.6 | 30.9 ± 5.9 | 40.9 ± 14 | 33.3 ± 5.1
29 | COc1ccc(C[C@H](N)C(=O)N[C@@H]2[C@H](O)[C@H](n3cnc4c(N(C)C)ncnc43)O[C@@H]2CO)cc1.Cl.Cl [Puromycin dihydrochloride] | 93.8 | 22.3 | 86.9 | 76.8 | 28.6 ± 2.4 | 58.6 | 26.89 ± 0.082 | 33.4 | 51.1 ± 14 | 52 | 34.5 ± 0.59 | 42 ± 4.2 | 33.3 ± 2.3
